This is a sample that favours compounds with a hit; in the whole collection about 19% have one here.
IL1B secr inh: blocks inflammasome-driven IL-1 beta release | THP-1 LPS/ATP IL-1B secretion, AlphaLISA, 16 h; active compounds read low | activity change, % at 57.5 µM | hit rate 4.7% among 360,000 | AID 743279; in the data active = activity change below about -50%; inconclusive = mostly about -30% to -49%
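THP-1 cells pretreated 1 hr with compounds (up to 57.5 uM final), then stimulated with LPS (250 ng/mL final) plus ATP (1.25 mM final); secreted IL-1B measured by AlphaLISA after 16 hr, decreased signal indicating inhibition.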
TDP1 cell CPT: DT40-hTDP1 cell growth loss with CPT; chicken DT40 Tdp1-/-;hTDP1 cells + 20 nM CPT, ATP luminescence, 48 h; Potency, µM (series often up to 46.2 µM), hits mostly inhibitors; hit rate 12% among 420,000; also: nearly all actives have a fitted effect of over 55% in size
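Chicken DT40 Tdp1-/- cells complemented with human TDP1, 400 cells/well, exposed to compounds plus 20 nM camptothecin for at least 48 h at 37 C; viability read as ATP content by CellTiter-Glo luminescence.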
HT1080NT lethal: kills 2HG-producing HT-1080-NT fibrosarcoma cells. HT-1080-NT fibrosarcoma viability, CellTiter-Glo ATP luminescence, 48 h. Potency, µM (doses to about 46.1 µM), actives largely listed as cytotoxic. hit rate 1.6% among 360,000. AID 686970;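 also: NT is the 2HG producing partner of a matched IDH1 knockdown line; nearly all actives have a fitted effect of over 55% in size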
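Toxicity toward the 2HG-producing NT line was scored as %Activity, normalised to DMSO and no-cell wells, from CellTiter-Glo luminescence after 48 hours' treatment.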
HT1080 IDH1KD tx: HT-1080 IDH1 knockdown cell toxicity (counter line); HT-1080 IDH1 knockdown viability, ATP luminescence, 48 h; Potency, µM (titrated, usually from 46.1 µM), usual class: cytotoxic; hit rate 2% among 360,000; AID 686971
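HT-1080-IDH1KD cells (IDH1 knocked down), 750/well in RPMI with 5% FBS, treated with compound 48 h at 37 degrees C. Viability by CellTiter-Glo luminescence, normalised to DMSO and no-cell wells; concentration-response curves classed.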
TDP1 cell noCPT: qHTS for Inhibitors of human tyrosyl-DNA phosphodiesterase 1 (TDP1): qHTS in cells in absence of CPT. AID 686978, 2013. DT40 Tdp1-/- hTDP1 cells, no CPT, ATP luminescence, 48 h. Potency, µM (series often up to 46.2 µM), actives largely listed as inhibitors. hit rate 15% among 420,000; also: nearly all actives have a fitted effect of over 55% in size
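Compound effects on proliferation are scored in DT40 Tdp1-/-;hTDP1 cells in the absence of CPT. ATP levels (CellTiter-Glo luminescence) are recorded after a ≥48 hr, 37 °C incubation.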
Hits are given with their value; 0 = inactive; ? = inconclusive; - = not tested or not shown; [ ] = dose if it differs, or a comment. Unless noted, calls follow the shape of the dose curve; as a rule, active = well fitted curve in the direction sought with a large enough effect; inconclusive = small, poorly fitted or top-dose-only effect, or another doubt; inactive = no such curve, though single readings can be large; an effect the other way counts as inactive or inconclusive.

SMILES	IL1B secr inh	TDP1 cell CPT	HT1080NT lethal	HT1080 IDH1KD tx	TDP1 cell noCPT
O=C(c1ccco1)N1CCN(c2ncnc3scc(-c4ccc(F)cc4)c23)CC1	0	?	?	?	?
CCCNC(=O)C1Cc2cc(S(=O)(=O)N3CCCCCC3)ccc2N1C(C)=O (centres undefined)	-	0	-	-	0
CCCCCOc1ccc(/C=C/c2c([N+](=O)[O-])c(=O)n(C)c(=O)n2C)cc1	-86.5	18.4µM	0	0	20.6µM
COc1ccc(C(=O)NCC(c2cccnc2)N2CCN(c3ccc(F)cc3)CC2)cc1 (centres undefined)	-	15µM	-	-	10µM
COc1c(O)cccc1/C=N/NC(=O)Cn1ccnc1C	0	?	0	0	23.1µM
Cc1ccccc1NC(=O)c1sc2nc(N3CCOCC3)c3c(c2c1N)CCCC3	0	?	0	0	7.31µM
COc1ccc(C(CNC(=O)c2ccc(S(=O)(=O)N3CC(C)CC(C)C3)cc2)N(C)C)cc1 (centres undefined)	-52	?	?	?	29µM
CC1CCCCN1Cc1c(O)ccc2c(=O)c(-c3ccccc3)coc12 (centres undefined)	0	8.2µM	0	0	10µM
O=C(Nc1cccc(C(F)(F)F)c1)c1ccc(F)c(S(=O)(=O)N2CCc3ccccc3C2)c1	-	15µM	-	-	13µM
Cc1nc2ccccc2c(=O)n1Cc1ccco1	0	0	0	0	0
COc1ccc(OCCSc2nc(N)cc(=O)[nH]2)cc1	0	0	0	0	0
Clc1ccc(Cl)c(-c2nn3c(COc4ccccc4)nnc3s2)c1	0	16.4µM	0	0	?
O=C1OC(CC(=O)N(Cc2nnc(-c3ccc(Cl)cc3)o2)C2CC2)c2ccccc21 (centres undefined)	0	?	0	0	0
O=C(CCc1ccccc1)N1CCN(c2ccccn2)CC1	0	0	0	0	0
C[C@H](CO)N1C[C@H](C)[C@@H](CN(C)Cc2ccc(-c3ccccc3)cc2)Oc2c(NC(=O)Nc3ccc(C(F)(F)F)cc3)cccc2C1=O	0	8.2µM	0	0	?
O=C(CN1CCCC1)Nc1ccc(Cl)cc1C(F)(F)F	0	23µM	0	0	?
Cc1ccnc(N2CCC(C(=O)Nc3cccc(C(F)(F)F)c3)CC2)n1	0	0	0	0	?
Cc1oc(-c2cccs2)nc1CN1CCN(CC(C)C)C(CCO)C1 (centres undefined)	0	?	0	0	?
NC(N)=N/N=C/c1ccc(Cl)cc1Cl	-99	16µM	?	16µM	23µM
COc1ccc(NS(=O)(=O)c2cccc(C(=O)NNC(=O)c3cc(C)oc3C)c2)cc1	0	0	0	0	?
CCOc1ccc(S(=O)(=O)N(CC(=O)NC2CCCCC2C)Cc2ccco2)cc1 (centres undefined)	?	15µM	0	0	26µM
CCN(CC)C(=O)CN1CCC(c2nc3cc(C)c(C)cc3[nH]2)CC1	0	0	0	0	0
CCN(CC)CCn1c2ccccc2c2nc3ccc([N+](=O)[O-])cc3cc21	0	8.2µM	0	0	4.6µM
COc1ccc(C2CC(c3cccs3)=NN2C(=O)CSC2=NN3CCCC(=O)N=C3S2)cc1 (centres undefined)	0	?	0	0	?
COc1ccc(N2CCN(Cc3nc4c(c(=O)n(C)c(=O)n4C)n3C(C)C)CC2)cc1	-	1.03µM	-	-	0.651µM
SMILES	IL1B secr inh	TDP1 cell CPT	HT1080NT lethal	HT1080 IDH1KD tx	TDP1 cell noCPT
COC(=O)C(c1ccccc1)N(Cc1cccc(CN(C(C(=O)OC)c2ccccc2)S(C)(=O)=O)c1)S(C)(=O)=O (centres undefined)	0	?	0	0	16.4µM
COc1ccccc1C1CC(c2cccs2)=Nc2ccccc2S1 (centres undefined)	0	?	0	0	?
CC(=O)c1cccc(NC(=O)C2(C)Cc3c(-c4ccccc4)ccnc3O2)c1 (centres undefined)	0	23.1µM	0	0	23.1µM
CCOc1ccc(S(=O)(=O)Nc2ccc(C(=O)NCc3ccncc3)cc2)cc1	0	0	0	0	0
Cc1oc(-c2ccc(Cl)cc2)nc1CN1CCC(C(=O)NCCCN2CCOCC2)CC1	?	29.1µM	22.4µM	?	?
CCOC1=C2[C@@H](CN(S(=O)(=O)c3ccc(C)cc3)[C@H]2c2cccc3ccccc23)[C@H]2C(=O)N(C)C(=O)[C@H]2C1	0	0	0	0	0
COCCN1C(=O)C(CC(=O)Nc2ccc(C(C)=O)cc2)SC1=Nc1ccccc1 (centres undefined)	0	16µM	0	0	?
CC(=O)NCc1ccc(C(=O)CSc2nnc(C3CC3)n2C2CC2)cc1	0	0	0[9.24 µM]	0	0
O=[N+]([O-])c1cc([N+](=O)[O-])c(Oc2ccc(F)cc2)cc1NN1CCCCC1	0	0	0	0	0
COc1ccc(-n2c(=O)c(-c3ccc(Cl)cc3)nc3cnc(N(C)C)nc32)cc1	-	0	-	-	0
C[C@H](CO)N1C[C@H](C)[C@@H](CN(C)C(=O)Nc2ccc(C(F)(F)F)cc2)Oc2c(NC(=O)NC3CCCCC3)cccc2C1=O	?	0	0	0	?
COc1ccccc1N1CCN(/N=C/c2cccc(OC)c2O)CC1	0	0	0	0	?
CCOC(=O)c1cc2sccc2n1CC(=O)N1CCc2ccccc21	0	4.6µM	0	?	12µM
COc1ccccc1Nc1nc(N)nc(CN2CC(C)CC(C)C2)n1 (centres undefined)	0	0	?	0	0
O=C(NCc1ccc(Cl)cc1)c1cccc2c1C(=O)N(CC1CCCO1)C2 (centres undefined)	0	0	0	0	0
O=C(Nc1ccccc1Cl)c1cc(C2CCCN(C(=O)CCCc3ccccc3)C2)on1 (centres undefined)	0	0	0	0	?
CCn1c(=O)n(CC)c2cc(N3CCCC3)c(NC(=O)c3ccccc3C)cc21	0	16µM	0	0	21µM
COc1cccc(-c2cc(C(F)(F)F)n3nc(N)nc3n2)c1	0	0	0	0	?
CN(C)C(=O)COc1ccccc1C(=O)OCC(=O)Nc1ccc(Oc2ccc(Br)cc2)cc1	-	?	-	-	11.2µM
Cc1ccc(S(=O)(=O)NC(=O)c2cc(C)n(C3CC3)c2C)cc1	0	0	0	0	0
Nc1cccn2c(-c3ccc(Cl)cc3)cnc12	0	?	0	0	18.4µM
CCOC(=O)C(CC)Sc1nnc2[nH]c(=O)cc(C)n12 (centres undefined)	-	0	-	-	0
CC(C)c1ccc(NC(=O)c2cc(S(=O)(=O)NCCc3ccccc3)ccc2F)cc1	-	15µM	-	-	10µM
Cc1ccc(NC(=O)COC(=O)C2(CC(=O)NC(C)C)CCCC2)cc1C	0	0	0	0	0
CCOC(=O)Nc1ccc(C(=O)c2ccncc2)cc1	0	?	0	0	?
Cc1c(OC(C)C(=O)NCc2ccccn2)ccc2c3c(c(=O)oc12)CCCC3 (centres undefined)	0	13µM	0	0	?
COc1ccc(Nc2nc(NCc3ccco3)nc(N/N=C/c3ccccc3F)n2)cc1	?	18.4µM	0	0	16.4µM
Cc1cc(C)cc(Oc2c(C(F)(F)F)oc3c(CN4CCCC(C)C4)c(O)ccc3c2=O)c1 (centres undefined)	-	0	-	-	0

High-throughput results as filed in PubChem.
